# Experimental data from PubChem BioAssay AID1035 (National Center for Advancing Translational Sciences (NCATS), 2008).
# Activity calls are given as the source filed them. The rule behind the calls is not given here.
# Assay: HDAC Secondary Assay for qHTS Assay for Epigenetic Modulators
# Conditions: HeLa nuclear extract HDAC activity, fluorogenic substrate, 20 min; at 48 µM; hits give low values
# From the text: NIH Molecular Libraries Screening Centers Network [MLSCN] NIH Chemical Genomics Center [NCGC] MLSCN Grant: 1 X01 MH079860-01 Assay Provider: Elisabeth D. Martinez, University of Texas SW Medical Center NCGC Assay Overview: This secondary assay characterizes selected actives identified in the qHTS of the Locus Derepression (LDR) assay (PubChem AID 597). The LDR assay detects the derepression of a GFP reporter that is stably integrated in a region of the genome of murine c127i mammary cells that is presumably silenced. Compounds that cause derepression of the locus to express GFP are identified by enumerating GFP positive cells using a laser-scanning microplate cytometer. Selected LDR actives were assayed for inhibition of histone deacetylase (HDAC) activity in HeLa nuclear extracts using a HDAC fluorometric kit (AK-500, Biomol International LP). This assay uses a substrate containing an acetylated lysine side chain that is deacetylated by HDAC enzymatic activity to generate a fluorophore.
# NCGC Assay Protocol Summary HeLa nuclear extracts and acetylated profluorescent substrate were incubated with vehicle, 0.5 uM TSA, or 48 uM indicated LDR compound for 20 min at ambient temperature and fluorescence was measured. Background-subtracted activity was expressed as a percent of uninhibited extract. Tests were performed in 25 uL volume in 384-well black plates using the HDAC assay kit AK-500 (Biomol International LP). For further details, see R.L. Johnson, W. Huang, A. Jadhav, C.P. Austin, J. Inglese, E.D. Martinez, A Quantitative High-Throughput Screen Identifies Potential Epigenetic Modulators of Gene Expression, Analytical Biochemistry (2007), doi: 10.1016/j.ab.2007.12.028
row,Compound,remaining HDAC activity
1,O=C(CSc1cccc2cccnc12)NCc1ccccc1,96% (inactive)
2,CCN1CSC(=S)N(CC)C1,103% (inactive)
3,COc1ccc(C(NC(=O)C(C)C)c2ccc3cccnc3c2O)cc1 (stereo not drawn),106% (inactive)
4,O=Nc1ccc(O)c2ncccc12,84% (inactive)
5,CC(/C=C/C(=O)NO)=C\[C@@H](C)C(=O)c1ccc(N(C)C)cc1,1% (active)
6,CN1CCN(Cc2cc(Cl)c3cccnc3c2O)CC1,109% (inactive)
7,CCN(CC)c1ccc2cc(-c3nc4ccccc4[nH]3)c(=O)oc2c1,112% (inactive)
8,CC(C)C(=O)NC(c1ccco1)c1ccc2cccnc2c1O (stereo not drawn),108% (inactive)
9,CN(C)C(=O)CSc1cccc2cccnc12,111% (inactive)
10,O=C(CSc1cccc2cccnc12)N1CCCC1,120% (inactive)
11,CC(C)C(=O)NC(c1ccco1)c1cc([N+](=O)[O-])c2cccnc2c1O (stereo not drawn),112% (inactive)
12,CC(C)C(=O)NC(c1ccc(N(C)C)cc1)c1ccc2cccnc2c1O (stereo not drawn),99% (inactive)
13,CN1C(=S)SC(c2ccccc2)N(C)C1c1ccccc1 (stereo not drawn),107% (inactive)
